# What was measured:
# Assay in all cases: PBM binding z-score (relative to random genomic background probes); higher = stronger binding; sequences stand for … in GC…GCGATTGACAGCGTAGAATGAAGG
# [1] = system: PPARg:RXRa IVT, anti-PPARg (NR concentration 270 nM, RXRa partner concentration 90 nM)
# Procedure, shortened: (§1)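 On custom Agilent 4×180K arrays, double-stranded probes with 34-nt variable regions carried direct-repeat seeds, single-nucleotide variants, half-site ablations or random human genomic background. Ligand-free nuclear receptor dimers were applied for 1 h, and binding was read with antibodies against each partner (one per run). Binding z-scores come from regression-normalized fluorescence, with the random background probes as reference.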
# [2] = system: PPARg DBDmut:RXRa IVT, anti-PPARg (DBD mutation: PPARg1 K132A/R137A, NR concentration 270 nM, RXRa partner concentration 90 nM)
# Procedure, shortened: as §1
# [3] = system: PPARg DBDmut IVT, anti-PPARg (DBD mutation: PPARg1 K132A/R137A, NR concentration 270 nM)
# Procedure, shortened: as §1
# [4] = system: PPARg homodimer (NR concentration 180 nM)
# Procedure, shortened: as §1
# [5] = system: PXR:RXRa (NR concentration 270 nM, RXRa partner concentration 90 nM)
# Procedure, shortened: as §1
# [6] = system: PXR homodimer (NR concentration 270 nM)
# Procedure, shortened: as §1
# [7] = system: RARa:RXR (NR concentration 270 nM, RXRa partner concentration 90 nM)
# Procedure, shortened: as §1
# [8] = system: RARa homodimer (NR concentration 270 nM)
# Procedure, shortened: as §1
# [9] = system: RARb:RXRa (NR concentration 270 nM, RXRa partner concentration 90 nM)
# Procedure, shortened: as §1
# [10] = system: RARb homodimer (NR concentration 270 nM)
# Procedure, shortened: as §1
Sequence,PBM binding z-score [1],PBM binding z-score [2],PBM binding z-score [3],PBM binding z-score [4],PBM binding z-score [5],PBM binding z-score [6],PBM binding z-score [7],PBM binding z-score [8],PBM binding z-score [9],PBM binding z-score [10]
CGTCCAAGGTCATATGAGGTCAGTGAAGACAGAT,3.84,0.668,0.114,4.65,7.23,9.26,6.07,2.7,5.34,5.47
TAGCCTAGGTCATTCAGGGGCAAGTATAGAAAGC,3.07,0.118,0.778,1.7,5.54,0.783,3.46,0.682,3.81,3.46
TACCCTAGGTCATTCAGGGGCCAGTATAGAAAGC,3.23,-0.205,0.64,2.57,2.68,0.936,3.65,0.569,4.13,3.8
ATATGTAGGTTAGCTGGGGTCATTCACACTAGGC,6.11,2.75,2.29,3.1,6.36,4.2,5.41,1.89,2.85,3.87
GATACAGGGTCAAGGTCAGAGTACGCGTATTGAT,5.18,1.47,0.678,2.96,5.08,1.84,5.53,2.12,5.11,5.14
TAGCCTAAGTCATGCGGGCCAGTATAGTGTCGGC,-0.138,-0.862,-1.37,-0.139,-0.538,-0.831,-0.11,-1.14,-0.165,-0.506
CAAACCAGGTCAAGAGGTCAAAGTCCGCTTCCCG,6.81,3.85,3.15,8.14,–,3.35,8.42,3.47,5.6,5.59
AGAATGGGGTTATACGTAGATCAGGGAAGAAAGT,2.95,2.51,1.53,1.86,2.56,1.48,–,1.54,1.93,1.67
CCTTACGGGTCACGTGGTTATAGCACGACGAGCG,4.93,0.819,-0.242,1.26,–,-0.028,4.4,0.132,4.49,3.47
CGTCCAAGGTCATAGGAGGTCAATGAAGACAGAT,5.13,0.774,0.632,4.29,7.13,6.06,6.16,1.49,–,5.71
CGTCAAAGTTCAAGGTCACGTAACAGAAAGCAGC,4.54,0.668,0.649,4.73,6.25,4.18,5.79,3.09,–,5.56
CAAACTAGGTCACGAGAGGTCAAAGTCGAATGAC,9.18,3.71,4.06,5.24,–,3.95,7.58,2.65,5.51,5.6
CTCGAAAGGTCATGCTCAGGTGAGTATACCAAAC,4.89,1.38,0.849,3.71,5.91,0.752,6.85,2.27,–,5.14
CGTCCAAGGTCTAGGTCAGTGAAAGAGACTCGAA,1.61,-1.11,-1.28,0.763,–,-0.179,0.514,0.0377,2.48,2.38
TGTCAAAGTTCAAAGGTGACGTAAGTATCCACAC,5.07,1.7,1.53,5.33,6.34,5.43,–,2.52,5.36,4.05
ATCGAAAGGTCGACGAGGTGAGTAAACACCGTTT,1.85,0.135,1.17,1.63,3.05,0.324,–,0.378,3.85,2.98
AATACAGGGTCATCGTAGGTCAGAGTACGCACAG,5.07,3.45,1.68,3.34,–,1.57,6.33,1.7,4.69,4.58
CTCGAAAGGTCGTGCTCAGATGAGTATACCAAAC,1.25,0.625,1.37,1.3,2.96,0.152,–,0.441,3.79,2.15
AGTCAAAGGTCATCTAGGTAACGTAAGATATGCT,6.77,2.25,1.94,3.75,5.44,1.34,6.03,2.2,–,5.29
CCTTAGGGGTCACTGACAGGTTATAGCATTTGGA,5.5,1.68,2.53,4.49,6.32,0.503,–,2.05,–,4.99
TATACAGGGTCAAAGGCCAAAGTACGAATGTCGA,5.37,2.17,1.63,4.71,5.05,0.969,–,1.74,4.76,3.7
CGAACGAGGTCATCCAGGACAGTGAATACATTGA,6.11,3.53,2.68,4.36,–,9.68,6.05,1.86,5.11,4.1
CCGACGGGGGCAAAGGTTACCATACTCAGTACGA,5.25,2.34,3.31,2.4,5.31,0.704,–,0.677,3.84,3.21
CCTCGGAGGACAGAAGGTCAAAGCTGTCCGCTTT,0.662,-1.42,-2.33,2.07,3.39,0.288,–,0.206,3.74,4.26
ATCGAAAGGTCAAGGTGAGTATAGAGAAAGGGAA,5.43,2.02,1.2,4.09,5.13,1.19,5.85,2.51,–,5.32
CCTTAAGGGTCACGAGGTTATAGCACGACGAGCG,5.81,1.74,1.89,4.47,5.46,0.279,6.79,1.6,–,5.02
CAAAATAGGTCACCGGAAGGTCAAAGTCCGCATG,8.01,1.87,1.44,8.87,6.56,1.96,8.2,4.27,–,5.89
